Our source for the Potency values is PubChem BioAssay AID493170 (National Center for Advancing Translational Sciences (NCATS), 2011).

Structures are written as SMILES. Results filed as inconclusive are left out. Where a call stands in place of a potency, no number is given. Calls of active or inactive are those of the source. Calls come from the whole dose curve; as a rule, active = well fitted inhibition curve with a large enough effect; inconclusive = small, poorly fitted or top-dose-only effect, or effect the other way; inactive = flat fitted curve, though single readings scatter.
Potency is the fitted concentration of half-maximal effect.

Ubiquitin carboxyl-terminal hydrolase 2 (Homo sapiens), sequence (O75604 whole entry, looked up): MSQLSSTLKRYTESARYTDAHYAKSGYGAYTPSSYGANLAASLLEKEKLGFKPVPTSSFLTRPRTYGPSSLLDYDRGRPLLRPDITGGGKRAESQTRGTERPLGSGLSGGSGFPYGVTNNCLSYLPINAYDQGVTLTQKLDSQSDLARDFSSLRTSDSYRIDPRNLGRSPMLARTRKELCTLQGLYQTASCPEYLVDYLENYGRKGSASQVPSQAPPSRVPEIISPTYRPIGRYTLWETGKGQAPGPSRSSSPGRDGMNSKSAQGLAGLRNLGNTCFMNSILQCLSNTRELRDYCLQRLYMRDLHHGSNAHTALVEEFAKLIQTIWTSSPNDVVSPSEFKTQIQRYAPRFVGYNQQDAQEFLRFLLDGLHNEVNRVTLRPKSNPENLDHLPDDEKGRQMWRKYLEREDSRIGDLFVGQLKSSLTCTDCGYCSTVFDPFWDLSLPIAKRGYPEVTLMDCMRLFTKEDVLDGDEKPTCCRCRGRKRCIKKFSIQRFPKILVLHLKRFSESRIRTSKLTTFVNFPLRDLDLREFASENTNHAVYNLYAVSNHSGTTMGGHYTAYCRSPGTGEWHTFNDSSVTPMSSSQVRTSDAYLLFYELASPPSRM

This assay has as its target Ubiquitin carboxyl-terminal hydrolase 2 (Homo sapiens) (UniProt O75604). Nature of the assay: Ub-rhodamine 110 based assay for inhibitors Ubiquitin-specific Protease USP2a. Note: nearly all actives have a fitted effect of over 50% in size. To be noted: USP2a Ub-rhodamine110 cleavage, fluorescence; series mostly up to 38.3 µM. The method, boiled down: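 Kinetic fluorescence (485/531 nm) read each minute over 7 min after adding Ub-Rhod110 (150 nM final) to USP2a (5 nM final). The enzyme had 30 min RT exposure to compounds beforehand in Tris pH 8.0 buffer with CaCl2, CHAPS and beta-ME.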
Regarding `CC1CCCC(N2CCN(C(=O)c3cccc(F)c3)CC2)C1` (stereo not given), the Potency result is “inactive”.

As for `Cc1n[nH]c(C)c1S(=O)(=O)N1CCCC(C(=O)NC2CCCc3ccccc32)C1` (stereo not given), the Potency entry was “inactive”.

Consider `C=CC[C@H](CC(=O)N[C@H](CO)Cc1ccccc1)C(=O)N[C@@H](COC(=O)[C@@H](CC=C)CC(=O)OC(C)(C)C)Cc1c[nH]c2ccccc12`, for which the Potency result was “inactive”.

`O=S(=O)(NC1CCSc2ccccc21)c1ccccc1` (stereo not given): the Potency entry is “inactive”.

Take `COc1ccccc1C1NC(c2ccccc2OC)C(C)C(=O)C1C` (stereo not given): the Potency entry was “inactive”.

In the case of `COc1cc(/C=C/[N+](=O)[O-])ccc1OCc1cccc(C(=O)O)c1`, the Potency entry is “inactive”.

Take `O=C1OC[C@@H]2CCCN2C(=O)[C@@H](CC(=O)N(CCO)Cc2ccccc2)C/C=C\C[C@@H]1Cc1ccc(F)cc1`: the Potency entry is “inactive”.

As to `Cc1cccc(NC(=S)NCc2ccc3c(c2)cc(C)n3C)c1C`, the Potency result was “inactive”.

Regarding `O=C(CSc1ccc(Br)c2cccc(Cl)c12)Nc1ccc(S(=O)(=O)Nc2nccs2)cc1`, the Potency is 3.55 µM (active).

`CCOc1ccccc1C(=O)Nc1nnc(C(C)C)s1`: the Potency entry was “inactive”.

In the case of `CCN(C[C@H]1N[C@@](CC)(C(=O)OC)[C@H]2C(=O)N(Cc3ccccc3)C(=O)[C@@H]12)C(=O)Nc1ccc(C)cc1`, the Potency result was “inactive”.

As to `Cc1ccc(C)n1-c1cc(S(=O)(=O)N2CCOCC2)ccc1N1CCCC1`, the Potency result was “inactive”.

`Cc1ccc(C(=O)Oc2coc(CSc3nnc(NC(=O)c4cccs4)s3)cc2=O)cc1`: the Potency was 11.2 µM (active).

For the compound `O=C(Nc1ccncc1)c1ccc(S(=O)(=O)Nc2ccccc2)cc1`, the Potency result is “inactive”.

For the compound `COc1cc(C(O)P(=O)(OC(C)C)c2ccc(N(C)C)cc2)cc(OC)c1OC` (stereo not given), the Potency result is “inactive”.
